According to publication PMC5540273 (PLoS ONE, 2017):

Tests used:
Settings in all cases: concentration: 1 μM, replicates: in singlicate; n = 1
YANK3 = test system: T1, YANK3
T1 construct: gene STK32C

YES = test system: T2, YES
T2 construct: gene YES1

YSK1 = test system: T3, YSK1
T3 construct: gene STK25

YSK4 = test system: T4, YSK4
T4 construct: gene MAP3K19

ZAK = test system: ZAK
ZAP70 = test system: ZAP70
p38-alpha = test system: T5, p38-alpha
T5 construct: gene MAPK14

p38-beta = test system: T6, p38-beta
T6 construct: gene MAPK11

p38-delta = test system: p38-delta
p38-gamma = test system: T7, p38-gamma
T7 construct: gene MAPK12
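Note: KINOMEscan kinase panel screen.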

Row | SMILES | %Inh (YANK3) | %Inh (YES) | %Inh (YSK1) | %Inh (YSK4) | %Inh (ZAK) | %Inh (ZAP70) | %Inh (p38-alpha) | %Inh (p38-beta) | %Inh (p38-delta) | %Inh (p38-gamma)
1 | COc1ccc(Nc2nccc(N3CCC(NC(=O)Nc4cccc(C(C)=O)c4)C3)n2)cc1 (centres unmarked) [GSK1379731] | 0% | 0% | 0% | 7% | 0% | 0% | 0% | 0% | 42% | 0%
2 | Nc1nccc(-c2c(-c3ccc(F)cc3)ncn2C2CCN(CC(F)(F)F)CC2)n1 [SB-236560] | 0% | 8% | 0% | 0% | 0% | 49% | 96.6% | 11% | 8% | 0%
3 | O=C1Cc2cc(Nc3nc(NCc4cccc(S(=O)(=O)C(F)(F)F)c4)ncc3C(F)(F)F)ccc2N1 | 0% | 8% | 10% | 25% | 1% | 9% | 22% | 0% | 15% | 0%
4 | Cc1cccc(-c2nc(Nc3ccc4ncsc4c3)c3ccccc3n2)n1 [GW867588] | 29% | 0% | 0% | 11% | 0% | 10% | 0% | 0% | 0% | 0%
5 | NS(=O)(=O)c1cccc(-c2ccc3nccc(-c4cccc(S(N)(=O)=O)c4)c3c2)c1 [GW867253] | 0% | 0% | 0% | 26% | 2% | 12% | 1% | 3% | 0% | 0%
6 | Fc1ccc(-c2nn3c(OCC(F)(F)F)cccc3c2-c2ccncc2)cc1 [GW514784] | 0% | 11% | 17% | 0% | 17% | 0% | 99.9% | 40% | 22% | 1%
7 | COc1cc2c(cc1OCCN1CCN(C)CC1)ncc1c3ccc(C#N)cc3[nH]c21 | 35% | 3% | 0% | 89% | 0% | 0% | 0% | 1% | 7% | 35%
8 | O=C(NCCNc1ccnc(Nc2ccc(F)cc2)n1)c1cc2ccccc2s1 [GSK1379874] | 8% | 3% | 0% | 35% | 100% | 6% | 20% | 0% | 40% | 0%
9 | O=C1NC(=O)C(N2CCc3ccccc32)=C1c1cccc(Cl)c1 [SB-408010] | 17% | 0% | 0% | 0% | 14% | 29% | 7% | 7% | 15% | 0%
10 | Fc1ccc(-c2ncn(CCCN3CCOCC3)c2-c2ccccn2)cc1 [SB-211742] | 0% | 0% | 0% | 0% | 0% | 3% | 2% | 0% | 2% | 23%
11 | CSc1ccc(-c2cc3ncnc(SCC(=O)O)c3s2)cc1 | 0% | 0% | 0% | 7% | 0% | 0% | 0% | 0% | 34% | 5%
12 | CCn1cnc2c(N)ncnc21 [GW345098] | 0% | 21% | 0% | 5% | 12% | 3% | 5% | 4% | 0% | 49%
13 | O=c1cc(N2CCOCC2)nc2n(Cc3cccc(F)c3)ccn12 [GSK2297430] | 22% | 16% | 0% | 33% | 0% | 0% | 43% | 0% | 22% | 0%
14 | NS(=O)(=O)CCc1cccc(Nc2nccc(-c3c(-c4cccc(NC(=O)c5c(F)cccc5F)c4)nn4ccccc34)n2)c1 [GSK336735] | 37% | 99.8% | 24% | 20% | 98.4% | 0% | 97.8% | 98.7% | 54% | 0%
15 | O=C(NCCCN1CCOCC1)c1cccc(Nc2nccc(Nc3ccc(Oc4ccccc4)cc3)n2)c1 [GW663929] | 1% | 84% | 22% | 26% | 47% | 6% | 11% | 0% | 18% | 0%
16 | Cc1cccc(Cn2ccn3c(=O)cc(N4CCOCC4)nc23)c1 [GSK2297542] | 16% | 19% | 17% | 12% | 17% | 0% | 27% | 0% | 36% | 51%
17 | CNc1ncnc2[nH]ncc12 [SKF-18355] | 0% | 0% | 0% | 46% | 0% | 24% | 6% | 8% | 0% | 0%
